SMILES strings stand for the structures. About 83,000 compounds went through this panel and 20% of them were active in at least one assay; those are over-represented in the sample as a whole.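 Treatment: one concentration, 48 hours, 96-well format. Scoring: percent growth, with anything below 10 considered active.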 Unmarked numbers belong to inactive results. Activity calls are given as the source filed them.

Among the test systems are HCT-15 colon; HT29 colon; SNB-75 CNS; SNB-19 CNS; U251 CNS; PC-3 prostate; SK-MEL-5 melanoma; UACC-62 melanoma; LOX IMVI melanoma; SK-MEL-28 melanoma; SK-MEL-2 melanoma; EKVX NSCLC; SN12C renal; UO-31 renal; TK-10 renal; ACHN renal; CAKI-1 renal; A498 renal; CCRF-CEM leukemia; MOLT-4 leukemia.
Common to all, as to assay: NCI-60 one-dose screen, 48 h (100 = growth as untreated, 0 = no growth, -100 = all killed)
Holding throughout (details): 10 µM unless noted

In the case of `COc1ccccc1/C=C1\Oc2ccc(O)c(O)c2C1=O`, the growth in the assay on HCT-15 colon was 77.5%; in the assay with HT29 colon it was 105%; in the assay with SNB-75 CNS, 82.6%; in the assay on SNB-19 CNS, 86.4%; in the assay with U251 CNS, 86.8%; in the assay on PC-3 prostate it was 98.7%. In addition, the growth was 99% in the assay with SK-MEL-5 melanoma; 92.1% in the assay on UACC-62 melanoma; 83.5% in the assay with LOX IMVI melanoma; 94% with SK-MEL-28 melanoma; 102% in the assay on SK-MEL-2 melanoma; 78.5% with EKVX NSCLC. The growth in the assay with SN12C renal was 94.5%; with UO-31 renal, 82.1%; in the assay on TK-10 renal, 100%; with ACHN renal, 101%; in the assay with CAKI-1 renal, 78.4%; in the assay on A498 renal, 85.1%. Moreover, the values for the growth in the assay with CCRF-CEM leukemia and in the assay on MOLT-4 leukemia were 75.5% and 85%, respectively.
As to `C#CCN(C)CCCOc1ccc(NCc2ccc(/C=C/C(=O)NO)cc2)cc1Cl`, the growth with HCT-15 colon is 8.05% (active); with HT29 colon, 8.52% (active); with SNB-75 CNS, 9.93% (active); with SNB-19 CNS, 8.74% (active); in the assay on U251 CNS, -13.3% (active); in the assay on PC-3 prostate it was 19%. In addition, the growth in the assay with SK-MEL-5 melanoma is -87.2% (active); in the assay on UACC-62 melanoma, -53.7% (active); in the assay with LOX IMVI melanoma it was -69.5% (active); in the assay with SK-MEL-28 melanoma, -14.4% (active); in the assay on SK-MEL-2 melanoma, -6.42% (active); in the assay on EKVX NSCLC, 16.3%. Besides, the growth with SN12C renal was 12.1%; with UO-31 renal, -57.4% (active); in the assay on TK-10 renal it was -12% (active); with ACHN renal, -41.4% (active); in the assay on CAKI-1 renal, -35.9% (active); in the assay on A498 renal it was -72.2% (active). Besides, the values for the growth in the assay with CCRF-CEM leukemia and in the assay with MOLT-4 leukemia were 10.7% and 15.7%, respectively.
For the compound `CCc1cc(O)ccc1Nc1cc(-c2ccc(-n3cccn3)cc2)[nH]n1`, the growth with HCT-15 colon was 33.6%; in the assay on HT29 colon, 77.4%; in the assay on SNB-75 CNS it was 117%; with SNB-19 CNS it was 69%; with U251 CNS it was 82.5%; with PC-3 prostate, 60.9%. In addition, the growth is 49.2% with SK-MEL-5 melanoma; 43.2% in the assay on UACC-62 melanoma; 26.1% with LOX IMVI melanoma; 80.8% in the assay with SK-MEL-28 melanoma; 87.3% in the assay with SK-MEL-2 melanoma; 63% in the assay with EKVX NSCLC. Also, the growth is 73.5% in the assay on SN12C renal; 50.9% with UO-31 renal; 98.6% with TK-10 renal; 43.9% with ACHN renal; 44.8% in the assay on CAKI-1 renal; 92.9% in the assay with A498 renal. Besides, the growth in the assay with CCRF-CEM leukemia is 60.4%; in the assay with MOLT-4 leukemia, 43.6%.
Consider `CC1=C(SCC(=O)OCCCCCC(C)C)C(=O)c2ccccc2C1=O`, for which the growth with HCT-15 colon is 89.3%; in the assay on HT29 colon, 106%; in the assay with SNB-75 CNS, 91.1%; in the assay on SNB-19 CNS, 91.1%; with U251 CNS, 92%; in the assay with PC-3 prostate it was 68.8%. Also, the growth in the assay with SK-MEL-5 melanoma is 91.8%; in the assay on UACC-62 melanoma, 86.2%; in the assay on LOX IMVI melanoma, 93.2%; in the assay on SK-MEL-28 melanoma it was 110%; in the assay with SK-MEL-2 melanoma it was 99.1%; with EKVX NSCLC, 82.5%. Also, the growth with SN12C renal is 83%; with UO-31 renal it was 62.9%; in the assay with TK-10 renal, 133%; in the assay on ACHN renal, 85.7%; in the assay on CAKI-1 renal it was 80.3%; in the assay with A498 renal, 107%. The growth is 91.3% in the assay with CCRF-CEM leukemia and 79.4% in the assay on MOLT-4 leukemia.
On to `CN(C)CCNc1ccc2ncc(C#Cc3cncc(C(=O)Nc4ccc(CN5CCN(C)CC5)c(C(F)(F)F)c4)c3)n2n1`, for which the growth is 34.7% with HCT-15 colon; -13% (active) in the assay with HT29 colon; -93.4% (active) with SNB-75 CNS; 1.59% (active) in the assay with SNB-19 CNS; 23.8% in the assay on U251 CNS; 2.27% (active) in the assay with PC-3 prostate. Also, the growth is 74.6% in the assay with SK-MEL-5 melanoma; 60.2% in the assay on UACC-62 melanoma; -88.6% (active) in the assay with LOX IMVI melanoma; 75% in the assay on SK-MEL-28 melanoma; 0.656% (active) with SK-MEL-2 melanoma; 7.33% (active) in the assay with EKVX NSCLC. For the same compound, the growth in the assay with SN12C renal is -9.94% (active); in the assay on UO-31 renal it was 77.8%; in the assay with TK-10 renal it was 26.6%; with ACHN renal, 10.7%; in the assay on CAKI-1 renal it was 3.13% (active); with A498 renal, 87.7%. In addition, the growth with CCRF-CEM leukemia was 5.95% (active); in the assay on MOLT-4 leukemia, -9.54% (active).
Turning to `FC(F)(F)c1cc(Br)cc(-c2cc(-c3ccc4c(c3)OCCO4)[nH]n2)c1`, the growth in the assay with HCT-15 colon was 15.7%; with HT29 colon, 6.74% (active); with SNB-75 CNS it was 5.38% (active); in the assay with SNB-19 CNS it was 34.3%; in the assay on U251 CNS, 23.1%; with PC-3 prostate it was 37%. The growth in the assay with SK-MEL-5 melanoma was 17.9%; in the assay with UACC-62 melanoma, 40.2%; in the assay on LOX IMVI melanoma, 19%; with SK-MEL-28 melanoma, 68.3%; with SK-MEL-2 melanoma, 77.4%; in the assay with EKVX NSCLC it was 52.4%. Also, the growth is 44.7% in the assay with SN12C renal; 51.3% with UO-31 renal; 121% in the assay with TK-10 renal; 28.9% in the assay on ACHN renal; 33.3% in the assay on CAKI-1 renal; 11.6% in the assay on A498 renal. Further, the results for the growth in the assay on CCRF-CEM leukemia and with MOLT-4 leukemia were 14.9% and 22.5%, respectively.
`CC(Nc1c(C#N)cnc2ccc(-c3cncc(O)c3)cc12)c1ccccc1` (stereo not given): the growth in the assay with HCT-15 colon was 4.88% (active); in the assay on HT29 colon, 46.8%; with SNB-75 CNS, 10.5%; in the assay with SNB-19 CNS it was -6.67% (active); in the assay on U251 CNS it was 6.74% (active); in the assay with PC-3 prostate it was 9.41% (active). Moreover, the growth is -89.4% (active) in the assay with SK-MEL-5 melanoma; -51.2% (active) in the assay with UACC-62 melanoma; 1.56% (active) in the assay with LOX IMVI melanoma; 3.08% (active) in the assay on SK-MEL-28 melanoma; -43.6% (active) with SK-MEL-2 melanoma; -13.6% (active) in the assay on EKVX NSCLC. Also, the growth in the assay on SN12C renal was -5.67% (active); in the assay on UO-31 renal, -9.46% (active); in the assay with TK-10 renal, -13.2% (active); with ACHN renal it was 3.13% (active); in the assay with CAKI-1 renal it was 7.08% (active); with A498 renal, 45%. Besides, the growth in the assay with CCRF-CEM leukemia is 10.6%; in the assay on MOLT-4 leukemia it was 2.65% (active).
